In PubChem BioAssay (EPA / NIEHS):
Records with an inconclusive call do not appear. Calls of active or inactive are those of the source. The calls were made as follows, unless noted: active = hit-call score of the fitted dose curve at least 0.9, where 1 is the maximum; inactive = score below 0.9.

What was measured:
[1] = target: CCAAT/enhancer-binding protein beta (Homo sapiens) (UniProt P17676); assay: ATG_C_EBP_CIS: Attagene CIS-FACTORIAL HepG2 Assay for human CCAAT/Enhancer Binding Protein (C/EBP) beta (AID 2282927); conditions: HepG2 Attagene cis-factorial transcription factor reporter; actives raise or lower the signal
Procedure, shortened: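 Transiently transfected HepG2 (MRTU library, endogenous TF-driven promoters); 24 h dosing; total RNA → oligo(dT) RT → PCR → 6-FAM primer extension → HpaI digest → CE; fit bidirectionally vs DMSO.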

[2] = ATG_CMV_CIS: Attagene CIS-FACTORIAL HepG2 Assay for human CMV (Internal Marker) (AID 2282928); conditions: HepG2 CMV promoter reporter, transcription factor profiling; actives raise or lower the signal;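 also: endpoint acts as a background internal control marker rather than a target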
Procedure, shortened: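 Cell system: HepG2, transiently transfected multiple reporter units under cis promoters. Exposure: 24 h. Detection: RT-PCR, FAM labeling, HpaI digestion, capillary electrophoresis. Analysis: bidirectional, DMSO baseline.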

[3] = target: Aryl hydrocarbon receptor (Homo sapiens) (UniProt P35869); assay: ATG_Ahr_CIS: Attagene CIS-FACTORIAL HepG2 Assay for human Aryl Hydrocarbon Receptor (Ahr) (AID 2282930); conditions: HepG2 AhR cis-factorial reporter transcription; actives raise or lower the signal
Procedure, shortened: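 Read-out: reporter mRNA quantified by RT-PCR with fluorescent primer extension and capillary electrophoresis. Human HepG2 liver cells carried transfected cis-promoter reporter units and were exposed to chemical for 24 h; gain or loss fitted relative to DMSO.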

[4] = ATG_AP_1_CIS: Attagene CIS-FACTORIAL HepG2 Assay for human Activator Protein 1 (AP-1) (AID 2282931); conditions: HepG2 Attagene cis-factorial AP-1 reporter mRNA; actives raise or lower the signal
Procedure, shortened: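 HepG2 cells transiently transfected with cis-element-driven reporter transcription units, dosed for 24 hours. Reporter mRNA measured by RT-PCR, 6-FAM labelling, HpaI digestion and capillary electrophoresis. Bidirectional fitting against DMSO baseline.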

[5] = ATG_EGR_CIS: Attagene CIS-FACTORIAL HepG2 Assay for human Early Growth Response 1 (EGR1) (AID 2282938); conditions: HepG2 Attagene CIS-FACTORIAL EGR reporter mRNA; actives raise or lower the signal
Procedure, shortened: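 HepG2 cells transiently transfected with cis-element-driven multiplexed reporter units, dosed for 24 h. EGR1-element reporter mRNA quantified by RT-PCR, 6-FAM labelling, HpaI digestion and capillary electrophoresis; bidirectional fit versus DMSO.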

[6] = ATG_GLI_CIS: Attagene CIS-FACTORIAL HepG2 Assay for human Zinc Finger Protein GLI1 (AID 2282945); conditions: HepG2, Attagene cis-factorial reporter mRNA, GLI element; actives raise or lower the signal
Procedure, shortened: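 Transiently transfected HepG2 cells report endogenous transcription factor activity via cis-element-driven reporter units. After 24 h compound exposure, reporter mRNA was measured by RT-PCR with capillary electrophoresis; bidirectional fitting against DMSO baseline.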

[7] = ATG_ISRE_CIS: Attagene CIS-FACTORIAL HepG2 Assay for human Interferon Regulatory Factor 1 (IRF1) binding to an Interferon-Stimulated Response Element (ISRE) (AID 2282948); conditions: HepG2 ISRE cis-reporter (Attagene), mRNA transcription readout; actives raise or lower the signal
Procedure, shortened: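 Quantitation relies on labelled RT-PCR fragments separated by capillary electrophoresis. Human HepG2 cells bearing cis-promoter reporter constructs were treated 24 h; DMSO served as baseline for bidirectional fitting.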

[8] = ATG_M_06_CIS: Attagene CIS-FACTORIAL HepG2 Assay for M06 Transcription Factor (Internal Marker) (AID 2282950); conditions: HepG2 Attagene CIS-FACTORIAL M06 internal marker reporter; actives raise or lower the signal
Procedure, shortened: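 Fluorescence-labelled RT-PCR products from cis-promoter reporter units, cut with HpaI and resolved by capillary electrophoresis, give the signal. Cells are human HepG2, dosed for 24 h. Serves as background control, fitted relative to DMSO.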

[9] = target: Hypoxia-inducible factor 1-alpha (Homo sapiens) (UniProt Q16665); assay: ATG_HIF1a_CIS: Attagene CIS-FACTORIAL HepG2 Assay for human Hypoxia Inducible Factor 1 (HIF1A) (AID 2282951); conditions: HepG2 Attagene cis-factorial HIF1a reporter transcription; actives raise or lower the signal
Procedure, shortened: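 HepG2 cells transiently transfected with multiple cis-regulated reporter transcription units measure endogenous transcription factor activity. After 24 h exposure, reporter mRNA is quantified by RT-PCR with 6-FAM labelling, HpaI digestion and capillary electrophoresis. Bidirectional fitting against DMSO.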

[10] = target: Heat shock factor protein 1 (Homo sapiens) (UniProt Q00613); assay: ATG_HSE_CIS: Attagene CIS-FACTORIAL HepG2 Assay for human Heat Shock Transcription Factor 1 (HSE) (AID 2282953); conditions: HepG2 HSE cis-reporter, Attagene RNA transcription; actives raise or lower the signal
Procedure, shortened: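 After a 24 h incubation with test chemical, transfected HepG2 cells were harvested for RNA; reporter transcripts were measured by RT-PCR and capillary electrophoresis. Values reflect gain or loss of signal relative to DMSO.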

[11] = ATG_TAL_CIS: Attagene CIS-FACTORIAL HepG2 Assay for human TAL Basal Promoter (AID 2282966); conditions: HepG2 Attagene cis-factorial TAL promoter reporter; actives raise or lower the signal;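 also: background control endpoint measuring basal TAL promoter reporter mRNA not a specific factor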
Procedure, shortened: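 Readout: reporter mRNA, fluorescence by CE. System: HepG2, transient multi-reporter transfection, endogenous TF activity. Exposure: 24 h. Analysis: bidirectional, DMSO-normalized; background control.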

[12] = target: X-box-binding protein 1 (Homo sapiens) (UniProt P17861); assay: ATG_Xbp1_CIS: Attagene CIS-FACTORIAL HepG2 Assay for human X-box Binding Protein 1 (XBP1) (AID 2282972); conditions: HepG2 XBP1 cis-element reporter, Attagene multiplex; actives raise or lower the signal
Procedure, shortened: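 After a 24-hour chemical exposure of HepG2 cells carrying cis-regulated reporters, reporter mRNA levels are assessed. Quantification uses RT-PCR, 6-FAM labelling and capillary electrophoresis. Gain- or loss-of-signal is fitted against DMSO.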

[13] = target: Transcriptional activator Myb (Homo sapiens) (UniProt P10242); assay: ATG_Myb_CIS: Attagene CIS-FACTORIAL HepG2 Assay for human Myeloblastosis (Myb) Proto-Oncogene Transcription Factor (AID 2282986); conditions: HepG2 Attagene CIS-FACTORIAL Myb reporter transcription; actives raise or lower the signal
Procedure, shortened: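 Transiently transfected HepG2 cells carrying a multiplexed cis-promoter reporter set report endogenous Myb activity after 24 h compound exposure. Reporter mRNA is read by RT-PCR with capillary electrophoresis of fluorescent products, fitted bidirectionally against DMSO.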

[14] = target: Nuclear respiratory factor 1 (Homo sapiens) (UniProt Q16656); assay: ATG_NRF1_CIS: Attagene CIS-FACTORIAL HepG2 Assay for human Nuclear Respiratory Factor 1 (NRF1) Orphan Gene (AID 2282987); conditions: HepG2 NRF1 cis-element reporter, Attagene multiplex; actives raise or lower the signal
Procedure, shortened: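 HepG2 cells transiently transfected with multiple cis-regulated reporter units, exposed 24 h. Reporter mRNAs measured by RT-PCR, fluorescent labelling, HpaI digestion and capillary electrophoresis; bidirectional fitting against DMSO.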

[15] = ATG_NFI_CIS: Attagene CIS-FACTORIAL HepG2 Assay for human Nuclear Factor I (NFI) (AID 2282989); conditions: HepG2 cis-regulatory reporter, NFI response element transcription; actives raise or lower the signal
Procedure, shortened: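 After transient transfection of HepG2 with cis-promoter reporter constructs and 24 h dosing, RNA is reverse-transcribed, amplified, 6-FAM end-labelled and HpaI-digested before capillary analysis. Bidirectional curve fitting against DMSO.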

[16] = ATG_NRF2_ARE_CIS: Attagene CIS-FACTORIAL HepG2 Assay for human Nuclear Factor Erythroid 2 Related Factor 2 (NFR2) response to Antioxidant Response Elements (ARE) (AID 2282992); conditions: HepG2 Attagene ARE/NRF2 reporter, transcription factor activity; actives raise or lower the signal
Procedure, shortened: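 Cis-factorial assay: transfected HepG2 reporter library, 24 h dosing, mRNA readout via RT-PCR/CE; DMSO-referenced bidirectional analysis.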

[17] = ATG_Oct_MLP_CIS: Attagene CIS-FACTORIAL HepG2 Assay for human Octamer-Binding Transcription Factor (Oct) (AID 2282993); conditions: HepG2 Attagene cis-factorial Oct reporter, mRNA; actives raise or lower the signal
Procedure, shortened: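 Cells of the HepG2 line express promoter-controlled reporter sequences whose mRNA levels, after 24 h treatment, are measured by RT-PCR and capillary electrophoresis. Increases and decreases are scored relative to DMSO.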

[18] = ATG_XTT_Cytotoxicity: Cytotoxicity Assessment in the Attagene TRANS-FACTORIAL HepG2 Assay (AID 2283584; active = hit-call score of the fitted dose curve at least 0.9, where 1 is the maximum)
Procedure, shortened: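 Transfect HepG2 with GAL4-UAS reporter units, dose compound, incubate 24 h, then measure viable cell number by XTT. Fit concentration response against DMSO baseline.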

[19] = ATG_VDRE_CIS: Attagene CIS-FACTORIAL HepG2 Assay for human Vitamin D Receptor Element (VDRE) (AID 2282968); conditions: HepG2 VDRE cis-reporter transcription, actives raise or lower the signal
Procedure, shortened: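 Cell-based multiplexed reporter format in human liver HepG2 cells, 24 h post-dose. Fluorescence from capillary electrophoresis of reporter cDNA gives the signal, with DMSO as negative control and baseline.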

[20] = target: Cellular tumor antigen p53 (Homo sapiens) (UniProt P04637); assay: ATG_p53_CIS: Attagene CIS-FACTORIAL HepG2 Assay for human p53 Transcription Factor (AID 2282994); conditions: HepG2 p53 cis-element reporter, Attagene mRNA; actives raise or lower the signal
Procedure, shortened: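 Using HepG2 hepatoma cells carrying cis-acting multiplexed reporters, mRNA induction is detected after a 24 h exposure. Gain- and loss-of-signal responses are fitted relative to DMSO-treated cells.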

Measured: AC50

Chain of CCAAT/enhancer-binding protein beta (Homo sapiens) (P17676 whole entry, looked up): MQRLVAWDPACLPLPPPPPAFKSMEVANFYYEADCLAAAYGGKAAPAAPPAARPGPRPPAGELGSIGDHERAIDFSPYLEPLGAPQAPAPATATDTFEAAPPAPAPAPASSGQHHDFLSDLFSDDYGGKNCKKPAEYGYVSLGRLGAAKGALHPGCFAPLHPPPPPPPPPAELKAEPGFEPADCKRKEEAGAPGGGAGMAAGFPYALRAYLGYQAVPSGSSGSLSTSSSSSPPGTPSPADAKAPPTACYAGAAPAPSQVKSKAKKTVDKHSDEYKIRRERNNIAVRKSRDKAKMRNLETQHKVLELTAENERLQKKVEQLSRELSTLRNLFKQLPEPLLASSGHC
Chain of Heat shock factor protein 1 (Homo sapiens) (Q00613 whole entry, looked up): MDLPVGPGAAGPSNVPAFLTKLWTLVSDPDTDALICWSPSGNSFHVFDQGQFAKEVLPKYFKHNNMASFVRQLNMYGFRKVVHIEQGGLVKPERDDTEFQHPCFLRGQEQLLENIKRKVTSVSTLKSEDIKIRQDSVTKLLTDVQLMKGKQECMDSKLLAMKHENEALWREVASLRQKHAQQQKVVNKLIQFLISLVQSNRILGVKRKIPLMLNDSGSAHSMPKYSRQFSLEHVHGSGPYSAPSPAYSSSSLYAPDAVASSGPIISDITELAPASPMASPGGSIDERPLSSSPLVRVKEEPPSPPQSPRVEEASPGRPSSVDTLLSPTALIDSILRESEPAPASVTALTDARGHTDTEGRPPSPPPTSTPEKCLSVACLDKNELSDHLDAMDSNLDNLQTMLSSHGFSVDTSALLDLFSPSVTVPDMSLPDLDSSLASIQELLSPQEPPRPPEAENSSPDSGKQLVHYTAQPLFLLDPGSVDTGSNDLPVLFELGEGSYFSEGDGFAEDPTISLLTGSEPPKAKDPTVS
Chain of Aryl hydrocarbon receptor (Homo sapiens) (P35869 whole entry, looked up): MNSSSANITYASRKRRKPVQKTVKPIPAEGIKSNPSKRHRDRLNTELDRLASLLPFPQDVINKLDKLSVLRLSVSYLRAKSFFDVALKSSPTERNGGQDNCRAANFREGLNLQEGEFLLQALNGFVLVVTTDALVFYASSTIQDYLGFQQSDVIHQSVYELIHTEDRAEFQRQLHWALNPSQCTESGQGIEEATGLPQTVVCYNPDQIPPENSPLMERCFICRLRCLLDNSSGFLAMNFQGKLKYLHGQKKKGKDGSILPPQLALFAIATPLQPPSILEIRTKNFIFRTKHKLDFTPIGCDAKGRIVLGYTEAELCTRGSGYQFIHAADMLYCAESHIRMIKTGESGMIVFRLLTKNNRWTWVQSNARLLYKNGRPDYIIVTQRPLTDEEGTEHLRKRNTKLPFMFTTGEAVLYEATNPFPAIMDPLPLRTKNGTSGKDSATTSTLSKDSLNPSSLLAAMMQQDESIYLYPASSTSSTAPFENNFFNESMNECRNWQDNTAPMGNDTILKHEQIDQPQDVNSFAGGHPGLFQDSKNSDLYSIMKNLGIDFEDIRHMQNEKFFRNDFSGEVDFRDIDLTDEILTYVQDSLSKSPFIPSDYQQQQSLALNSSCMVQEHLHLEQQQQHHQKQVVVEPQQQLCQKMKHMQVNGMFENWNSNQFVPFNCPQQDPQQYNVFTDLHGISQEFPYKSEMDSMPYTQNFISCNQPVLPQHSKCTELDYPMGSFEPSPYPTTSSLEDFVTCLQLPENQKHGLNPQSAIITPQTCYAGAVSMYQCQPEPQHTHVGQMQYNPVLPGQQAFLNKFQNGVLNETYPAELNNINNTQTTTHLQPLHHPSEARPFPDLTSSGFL
Chain of X-box-binding protein 1 (Homo sapiens) (P17861 whole entry, looked up): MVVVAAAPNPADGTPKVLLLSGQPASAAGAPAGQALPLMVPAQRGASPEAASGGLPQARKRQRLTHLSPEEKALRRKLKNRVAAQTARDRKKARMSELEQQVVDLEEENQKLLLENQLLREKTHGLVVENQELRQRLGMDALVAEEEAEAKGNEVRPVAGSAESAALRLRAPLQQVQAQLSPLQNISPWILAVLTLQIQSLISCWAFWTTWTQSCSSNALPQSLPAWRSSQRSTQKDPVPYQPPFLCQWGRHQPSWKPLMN
Chain of Hypoxia-inducible factor 1-alpha (Homo sapiens) (Q16665 whole entry, looked up): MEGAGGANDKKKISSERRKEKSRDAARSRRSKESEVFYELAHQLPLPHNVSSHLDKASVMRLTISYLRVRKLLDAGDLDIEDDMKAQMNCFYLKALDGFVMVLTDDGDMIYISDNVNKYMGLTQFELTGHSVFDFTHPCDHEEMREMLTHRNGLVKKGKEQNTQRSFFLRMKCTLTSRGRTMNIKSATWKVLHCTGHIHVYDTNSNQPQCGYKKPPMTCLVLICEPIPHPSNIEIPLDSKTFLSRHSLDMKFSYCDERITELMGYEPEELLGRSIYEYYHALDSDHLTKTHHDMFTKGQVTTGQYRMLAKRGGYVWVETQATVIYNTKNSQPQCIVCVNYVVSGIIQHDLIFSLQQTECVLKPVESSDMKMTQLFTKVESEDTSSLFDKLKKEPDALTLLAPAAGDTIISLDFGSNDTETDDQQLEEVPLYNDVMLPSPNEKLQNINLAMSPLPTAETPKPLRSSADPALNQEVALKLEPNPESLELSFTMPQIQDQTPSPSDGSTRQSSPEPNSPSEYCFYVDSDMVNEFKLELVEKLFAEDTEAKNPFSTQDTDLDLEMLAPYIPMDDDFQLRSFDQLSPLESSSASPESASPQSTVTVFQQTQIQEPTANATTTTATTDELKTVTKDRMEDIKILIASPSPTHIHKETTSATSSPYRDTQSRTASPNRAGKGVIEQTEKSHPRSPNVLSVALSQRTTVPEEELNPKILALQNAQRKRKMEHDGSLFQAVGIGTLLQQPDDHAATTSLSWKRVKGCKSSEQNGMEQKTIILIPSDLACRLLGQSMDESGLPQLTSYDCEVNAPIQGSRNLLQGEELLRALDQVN
Chain of Cellular tumor antigen p53 (Homo sapiens) (P04637 whole entry, looked up): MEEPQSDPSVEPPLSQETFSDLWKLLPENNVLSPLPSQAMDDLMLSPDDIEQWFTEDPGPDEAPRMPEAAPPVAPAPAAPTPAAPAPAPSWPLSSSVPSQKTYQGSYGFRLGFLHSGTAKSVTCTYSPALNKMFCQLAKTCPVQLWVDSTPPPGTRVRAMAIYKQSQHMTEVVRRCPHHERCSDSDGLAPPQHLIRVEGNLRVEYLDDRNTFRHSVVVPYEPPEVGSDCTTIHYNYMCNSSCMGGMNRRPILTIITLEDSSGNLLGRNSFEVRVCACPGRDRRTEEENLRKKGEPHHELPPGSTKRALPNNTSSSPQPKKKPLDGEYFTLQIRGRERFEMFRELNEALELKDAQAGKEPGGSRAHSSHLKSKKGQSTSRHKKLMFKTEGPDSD
Chain of Nuclear respiratory factor 1 (Homo sapiens) (Q16656 whole entry, looked up): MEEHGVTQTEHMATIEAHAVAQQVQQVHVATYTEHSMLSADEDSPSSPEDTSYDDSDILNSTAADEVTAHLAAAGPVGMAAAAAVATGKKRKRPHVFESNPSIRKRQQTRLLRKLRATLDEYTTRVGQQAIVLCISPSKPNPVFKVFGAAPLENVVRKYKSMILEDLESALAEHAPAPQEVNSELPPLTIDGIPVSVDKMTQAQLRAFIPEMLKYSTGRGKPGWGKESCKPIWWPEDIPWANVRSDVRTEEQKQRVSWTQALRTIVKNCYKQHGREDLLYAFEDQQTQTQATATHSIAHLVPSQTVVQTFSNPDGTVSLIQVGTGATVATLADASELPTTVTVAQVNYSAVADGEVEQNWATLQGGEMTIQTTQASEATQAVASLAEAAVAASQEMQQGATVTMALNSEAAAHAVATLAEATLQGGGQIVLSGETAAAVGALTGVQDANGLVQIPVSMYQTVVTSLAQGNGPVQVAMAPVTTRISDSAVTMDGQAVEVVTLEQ
Chain of Transcriptional activator Myb (Homo sapiens) (P10242 whole entry, looked up): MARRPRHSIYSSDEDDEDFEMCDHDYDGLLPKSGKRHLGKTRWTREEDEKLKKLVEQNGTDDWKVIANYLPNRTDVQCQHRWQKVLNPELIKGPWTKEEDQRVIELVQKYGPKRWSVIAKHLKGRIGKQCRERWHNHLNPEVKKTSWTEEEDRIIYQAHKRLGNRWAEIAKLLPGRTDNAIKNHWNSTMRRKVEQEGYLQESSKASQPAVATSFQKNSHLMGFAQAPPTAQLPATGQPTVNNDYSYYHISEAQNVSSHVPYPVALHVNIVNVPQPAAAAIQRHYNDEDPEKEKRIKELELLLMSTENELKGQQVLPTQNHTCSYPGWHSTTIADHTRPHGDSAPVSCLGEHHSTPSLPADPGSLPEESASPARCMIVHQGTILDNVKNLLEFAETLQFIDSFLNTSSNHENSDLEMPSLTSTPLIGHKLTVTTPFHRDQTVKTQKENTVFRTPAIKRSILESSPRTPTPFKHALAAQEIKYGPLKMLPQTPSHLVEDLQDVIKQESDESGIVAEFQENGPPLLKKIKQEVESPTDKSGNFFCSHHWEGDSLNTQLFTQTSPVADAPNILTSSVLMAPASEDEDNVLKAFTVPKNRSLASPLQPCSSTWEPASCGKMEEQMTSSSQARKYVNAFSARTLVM

O=S(=O)(O)O
not listed: [19] | [20]
inactive: all other assays above

CC(C)(C)C(O)C(Oc1ccc(-c2ccccc2)cc1)n1cncn1 (stereo not given)
active: [1] 47.1 µM | [2] 33.4 µM | [4] 44.2 µM | [7] 51.8 µM | [10] 59.6 µM | [19] 9 µM | [16] 41.6 µM | [20] 44 µM
inactive: all other assays above

CCc1cc(C)cc(CC)c1-c1c(OC(=O)C(C)(C)C)n2n(c1=O)CCOCC2
not listed: [4] | [6] | [7] | [18]
inactive: all other assays above

Nc1ccccc1C(=O)Oc1ccc2ccccc2c1
active: [6] 70.9 µM | [10] 27.7 µM | [11] 116 µM | [13] 162 µM | [14] 139 µM | [15] 85.4 µM | [16] 31.7 µM | [17] 54.7 µM
not listed: [2] | [3]
inactive: all other assays above

C[C@]12CCC(=O)C(O)=C1CC[C@@H]1[C@@H]2CC[C@]2(C)C(=O)CC[C@@H]12
active: [3] 31.2 µM
not listed: [2] | [4] | [8] | [16]
inactive: all other assays above

[N-]=[N+]=CC(=O)OC[C@H](N)C(=O)O
not listed: [3] | [9] | [10] | [16]
inactive: all other assays above

Nc1ccc(-c2ccc(N)c(N)c2)cc1N
active: [16] 14 µM
not listed: [2] | [4] | [11] | [20]
inactive: all other assays above
